Here are results for two compounds from PubChem BioAssay (NCATS).

Results filed as inconclusive are left out. Active and inactive are the calls of the source. Unless noted, the call rests on the fitted dose curve; in most records, active means well fitted curve in the direction sought with a large enough effect; inconclusive means small, poorly fitted or top-dose-only effect, or another doubt; inactive means no such curve, though single readings can be large; an effect the other way counts as inactive or inconclusive.

Assay [1] in a line: qHTS to identify inhibitors of the type 1 interferon - major histocompatibility complex class I in skeletal muscle: primary screen against the NCATS Mechanism Interrogation Plate v5.0 (MIPE) Libary (AID 1347411). Further: nearly all actives have a fitted effect of over 65% in size. Further: potency means the concentration at half of the fitted maximal effect. Put shortly: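 HLA-B HiBit myoblasts, dexamethasone-free medium + 4 ng/ml IFN-b, 24 h compound, 11-pt 1:3 from 46 uM final. Readout: Nano-Glo HiBiT lytic luminescence after 10 min lysis, RT.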
A general note: qHTS replaces the single test concentration by a dilution series.

Assay [2] is described as follows: Primary qHTS for inhibitors of nuclear receptor binding SET domain protein 2 (NSD2) in an isogenic RCH-ACV NSD2 p.E1099K mutant (9B) (AID 1645876). Further: potency means the concentration at half of the fitted maximal effect; nearly all actives have a fitted effect of over 70% in size.
Assay [3] in a line: Primary qHTS for inhibitors of nuclear receptor binding SET domain protein 2 (NSD2) in an RCH-ACV wild type WT cells (2C) (AID 1645877). Further: potency means the concentration at half of the fitted maximal effect; nearly all actives have a fitted effect of over 70% in size.
Assay [4] deals with Glutathione peroxidase 1 (Homo sapiens) (UniProt P07203). The experiment in a line: Primary qHTS Assay for Inhibitors of Recombinant Selenoprotein Glutathione Peroxidase 1 (GPX1) (AID 1845191). Further: nearly all actives have a fitted effect of over 65% in size. Put shortly:
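GPX1 10 nM, GR 100 nM, GSH 1 mM, NADPH 0.5 mM, CHP 0.5 mM (final). 30-min cpd preincubation, RT. Ex340/Em450 read t=0, t=15 min.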

The target in assay [5] is Phospholipid hydroperoxide glutathione peroxidase GPX4 (Homo sapiens) (UniProt P36969). The experiment in a line: Primary qHTS Assay for Inhibitors of Recombinant Selenoprotein Glutathione Peroxidase 4 (GPX4) (AID 1845192). Further: series mostly up to about 50 µM; on the % scale 0 is the no-effect control and ±100 the full control effect; nearly all actives have a fitted effect of over 65% in size. The conditions noted are these: outcome: dose series up to 50 µM unless noted. Put shortly:
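qHTS, GR-coupled: GPX4 200 nM + cpd 30 min RT → GSH 1 mM, NADPH 0.5 mM, GR 100 nM → CHP 0.5 mM start; fluor 340/450 at t0 and t15 min; no-enzyme wells as control.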

The nature of assay [6]: qHTS drug screen for cell cycle checkpoint inhibitors in PARPi-resistant BRCA-mutant ovarian cancer cell lines. (AID 1963452; calls by dose curve). The conditions noted are these: PEO1/OlaR viability, CellTiter-Glo luminescence, 96 h, stronger effect = lower value. In a few lines:
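PEO1, PEO4 and PEO1/OlaR ovarian cancer cells, 600 per well, exposed 96 h at 37C to a dilution series. Viability read by CellTiter-Glo luminescence, normalized to DMSO and empty wells; activity summarized as Z-AUC.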

A short description of assay [7]: qHTS assay to identify inhibitors of the type 1 interferon - major histocompatibility complex class I in skeletal muscle: Counter screen cell viability and HiBit confirmation (AID 1347412). Further: potency means the concentration at half of the fitted maximal effect; nearly all actives have a fitted effect of over 60% in size. Particulars: iHSKM muscle cells + IFN-b, HiBiT or CellTiter-Glo, 24 h; HiBiT. Put shortly:
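Duplicate plates, pinned identically: one read for HiBiT-tagged endogenous HLA-B luminescence, the other for ATP-content viability via CellTiter Glo. Cells were genome-engineered human myoblasts given 4 ng/ml IFN-b; compounds 12-pt, 1:3 from 46 uM final; 24 hr exposure.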

Assay [8] deals with Cytochrome P450 2D6 (Homo sapiens) (UniProt P10635). The experiment in a line: Cytochrome P450 family 2 subfamily D member 6 (CYP2D6) small molecule antagonists: luciferase biochemical (cell-free) qHTS assay (AID 1645840; active means well fitted curve in the direction sought with a large enough effect in the repeat runs; an effect the other way counts as inactive or inconclusive; further: potency means the concentration at half of the fitted maximal effect; nearly all actives have a fitted effect of over 55% in size). In a few lines: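 P450-Glo CYP2D6 system: proluciferin substrate converted by enzyme to luciferin, read by luminescence proportional to activity. Enzyme-substrate mix with compound 10 min at room temperature, then NADPH regeneration 1 h before detection reagent.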
Cytochrome P450 2D6 (Homo sapiens), sequence (P10635 whole entry, looked up): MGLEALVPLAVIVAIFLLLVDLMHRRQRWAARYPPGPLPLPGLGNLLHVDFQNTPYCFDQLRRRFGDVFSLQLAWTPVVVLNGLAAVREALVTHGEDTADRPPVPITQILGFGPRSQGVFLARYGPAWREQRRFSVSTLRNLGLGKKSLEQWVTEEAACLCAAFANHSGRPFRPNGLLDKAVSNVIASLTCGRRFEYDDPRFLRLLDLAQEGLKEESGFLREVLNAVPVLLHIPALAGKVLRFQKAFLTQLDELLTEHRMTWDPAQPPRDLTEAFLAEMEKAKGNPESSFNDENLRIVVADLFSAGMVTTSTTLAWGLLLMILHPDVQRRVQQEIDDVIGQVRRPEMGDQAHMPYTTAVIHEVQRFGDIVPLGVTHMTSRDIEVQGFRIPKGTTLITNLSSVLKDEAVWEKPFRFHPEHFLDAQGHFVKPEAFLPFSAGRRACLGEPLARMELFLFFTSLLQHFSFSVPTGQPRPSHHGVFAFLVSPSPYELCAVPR

Assay [9] addresses Cytochrome P450 2C9 (Homo sapiens) (UniProt P11712). Nature of the assay: Cytochrome P450 family 2 subfamily C member 9 (CYP2C9) small molecule antagonists: luciferase biochemical (cell-free) qHTS assay (AID 1645842; active means well fitted curve in the direction sought with a large enough effect in the repeat runs; an effect the other way counts as inactive or inconclusive; further: potency means the concentration at half of the fitted maximal effect; nearly all actives have a fitted effect of over 55% in size). In a few lines: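 P450-Glo CYP2C9 system: proluciferin substrate with enzyme in mix containing 0.4% BSA, 10 min at room temperature, then NADPH regeneration solution added and incubated 1 h at 37C. Detection reagent stopped reaction; luminescence read after 20 min as RLU.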

Assay [10] can be described thus: NCATS anti-infectives library activity on HEK293 viability as a counter-qHTS vs the C. elegans viability qHTS (AID 1745854). Further: on the % scale 0 is the no-effect control and ±100 the full control effect. In a few lines:
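CellTiter-Glo luminescence, read on a CCD imager, scored viability of HEK293 cells after 24 hr compound exposure at 37C. Library tested in several concentrations, 1:5 steps, up to 41.7 uM; digitonin served as control.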

[11] abbreviates: measured here: PEO1 parental Z-AUC.

Glutathione peroxidase 1 (Homo sapiens), sequence (P07203 whole entry, looked up): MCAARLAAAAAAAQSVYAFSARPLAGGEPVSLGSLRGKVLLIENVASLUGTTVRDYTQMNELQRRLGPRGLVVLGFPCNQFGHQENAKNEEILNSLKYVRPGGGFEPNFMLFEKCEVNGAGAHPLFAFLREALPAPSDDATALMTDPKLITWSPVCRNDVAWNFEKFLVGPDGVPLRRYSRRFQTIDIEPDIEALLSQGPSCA
Phospholipid hydroperoxide glutathione peroxidase GPX4 (Homo sapiens), sequence (P36969 whole entry, looked up): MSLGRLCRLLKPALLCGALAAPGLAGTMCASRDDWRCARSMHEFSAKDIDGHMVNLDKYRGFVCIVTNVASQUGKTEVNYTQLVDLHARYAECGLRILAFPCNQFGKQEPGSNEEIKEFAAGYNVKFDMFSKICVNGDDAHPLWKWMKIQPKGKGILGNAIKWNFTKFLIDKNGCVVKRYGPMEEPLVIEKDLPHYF
Cytochrome P450 2C9 (Homo sapiens), sequence (P11712 whole entry, looked up): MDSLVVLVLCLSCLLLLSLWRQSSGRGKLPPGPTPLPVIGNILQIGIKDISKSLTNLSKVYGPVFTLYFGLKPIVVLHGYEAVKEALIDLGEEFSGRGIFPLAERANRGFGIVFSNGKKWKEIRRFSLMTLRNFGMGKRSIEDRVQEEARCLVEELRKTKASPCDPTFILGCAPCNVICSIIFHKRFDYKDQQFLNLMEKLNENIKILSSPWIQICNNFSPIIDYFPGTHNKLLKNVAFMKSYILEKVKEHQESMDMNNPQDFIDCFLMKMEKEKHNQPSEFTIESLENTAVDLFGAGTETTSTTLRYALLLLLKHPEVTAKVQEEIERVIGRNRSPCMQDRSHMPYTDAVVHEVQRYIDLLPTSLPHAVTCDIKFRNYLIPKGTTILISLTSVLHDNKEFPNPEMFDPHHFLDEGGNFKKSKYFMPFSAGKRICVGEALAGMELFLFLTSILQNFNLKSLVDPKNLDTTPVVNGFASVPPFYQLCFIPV

With `CC(=O)Nc1cc(Oc2ccc3c(nc(Nc4ccc(F)cc4F)n3C)c2C)ccn1`, the Potency is 0.262 µM (active) in [1], 11.8 µM (active) in [2], 2.63 µM (active) in assay [3] and 1.11 µM (active) in [7]. Further, the Potency result in assay [4] and in assay [5] was “inactive” throughout. The Z-AUC in assay [6] was -0.216 (inactive); in [6] (setting [11]) it was -0.646; in assay [6] (measured here: PEO4 Z-AUC), -1.5.
As to `Cc1cccc(/C=N/Nc2cc(N3CCOCC3)nc(OCCc3ccccn3)n2)c1`, the Potency entry in assay [1], in assay [10], in assay [4] and in [5] was “inactive” throughout. In addition, the Potency is 10.7 µM (active) in [8], 7.56 µM (active) in [9], 0.468 µM (active) in assay [2] and 0.296 µM (active) in assay [3]. For the same compound, the Z-AUC in assay [6] is 0.655 (inactive); in assay [6] (setting [11]) it was 0.0151; in assay [6] (measured here: PEO4 Z-AUC), 0.106.
